Data reported in the supplement of paper PMC10646978.
± gives the standard deviation.

Tests used:
Conditions in all cases: modulator concentration 10 µM
[1] = tested on: RAW-Dual (murine macrophage reporter line); assay: NF-kB reporter (SEAP) activity fold change vs agonist alone; higher = enhanced NF-kB activity
Summary of the method: (§1)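 RAW-Dual murine macrophage reporter cells were plated at 50 000 per well in 384-well plates, pin-transferred compound to 10 μM final, and pre-incubated for 1 hour at 37 °C before a PRR agonist was added and the cells incubated overnight. NF-κB activity was read from supernatant SEAP with QUANTI-Blue at 620 nm absorbance, and IRF activity from Lucia luciferase with QUANTI-Luc by luminescence. Each signal was expressed as fold change by dividing by the mean agonist-only control on the same plate. Two replicate plates were averaged, with errors obtained by propagation.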

[2] = tested on: RAW-Dual (murine macrophage reporter line); assay: IRF reporter (Lucia luciferase) activity fold change vs agonist alone; higher = enhanced IRF activity
Summary of the method: as §1

[3] = tested on: RAW-Dual (murine macrophage reporter line); assay: viability score (confluency relative to resting cells, overnight) (fraction); higher = more viable, active = viable (0.7 or more)
Summary of the method: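 A compound met the cutoff when both of two confluency masks exceeded 70% of resting cells. Those masks were made with IncuCyte software from IncuCyte images of RAW-Dual macrophages treated overnight at 10 μM final. This is the basis of the viability score, which is confluency relative to resting cells.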

[4] = agonist: CpG ODN 1826 0.5 ug/mL

SMILES	NF-kB reporter [1, 4]	NF-kB reporter ([1]; agonist: LPS 0.1 ug/mL)	NF-kB reporter ([1]; agonist: MPLA […])	IRF reporter ([2]; agonist: 3'3'-cGAMP 10 ug/mL)	IRF reporter ([2]; agonist: LPS 0.1 ug/mL)	IRF reporter ([2]; agonist: MPLA […])	viability score [3]
CS(=O)(=O)Nc1cccc(F)c1	1.12 ± 0.088	1.08 ± 0.074	1.03 ± 0.061	1 ± 0.17	1.07 ± 0.14	1.07 ± 0.22	1 (active)
O=C(Nc1ccncc1)c1ccc(OCC2CCOCC2)nc1	1.15 ± 0.063	1.39 ± 0.12	1.28 ± 0.082	1.22 ± 0.083	1.28 ± 0.11	1.24 ± 0.34	0.996 (active)
COC1CCN(C2CN(C(=O)CCn3cnc4ccccc4c3=O)C2)CC1	1.05 ± 0.052	1.08 ± 0.092	0.882 ± 0.044	1.01 ± 0.052	1.27 ± 0.076	1.13 ± 0.24	0.994 (active)
COc1ccc(-c2nc3cc(C4=NNC(=O)CC4C)ccc3[nH]2)cc1 (configuration not stated)	2.4 ± 0.37	1.37 ± 0.23	1.14 ± 0.073	0.164 ± 0.057	1.07 ± 0.25	1.33 ± 0.12	0.775 (active)
CCOC(=O)C(CC)Oc1ccc2c(C)c(CC)c(=O)oc2c1 (configuration not stated)	0.955 ± 0.063	0.875 ± 0.071	0.976 ± 0.035	0.832 ± 0.03	0.852 ± 0.13	0.848 ± 0.27	0.986 (active)
CS(=O)(=O)N1CCCCC1C(=O)N(CC1CCCO1)c1nc2c(F)cccc2s1 (configuration not stated)	0.814 ± 0.072	1.02 ± 0.1	0.773 ± 0.054	1.24 ± 0.078	1.19 ± 0.077	1.23 ± 0.16	0.966 (active)
CC(C)(C)C1CCc2c(sc(NC(=O)c3ccc(F)cc3)c2C(N)=O)C1 (configuration not stated)	0.981 ± 0.16	0.999 ± 0.12	1 ± 0.13	0.914 ± 0.041	1.24 ± 0.3	1.24 ± 0.21	0.56 (inactive)
Cc1ccc(C(=O)N2N=C(c3ccncc3)CC2(O)C(F)(F)F)cc1 (configuration not stated)	0.764 ± 0.062	0.831 ± 0.12	0.985 ± 0.097	0.86 ± 0.043	1.26 ± 0.081	1.29 ± 0.14	1.01 (active)
Cc1ccc(Sc2cc(Sc3ccc(C)cc3)c3noc4c3c2C(=O)c2ccccc2-4)cc1	0.971 ± 0.078	1.03 ± 0.075	0.957 ± 0.09	0.959 ± 0.052	1.28 ± 0.21	1.49 ± 0.38	1.01 (active)
CCOc1ccccc1NC(=O)Nc1ccc2c(c1)CC(=O)N2CC	1.17 ± 0.083	0.945 ± 0.092	0.998 ± 0.028	0.694 ± 0.037	0.844 ± 0.077	0.797 ± 0.089	0.998 (active)
CCN1CCN(Cc2ccc(Nc3ncc(F)c(-c4cc(F)c5nc(C)n(C(C)C)c5c4)n3)nc2)CC1.CS(=O)(=O)O	0.095 ± 0.023	0.793 ± 0.04	3.04 ± 0.21	0.29 ± 0.018	0.19 ± 0.035	0.314 ± 0.03	0.852 (active)
CS(=O)(=O)N1CC(C(=O)N2CCN(c3cccc(Cl)c3Cl)CC2)C1	1.16 ± 0.065	1.08 ± 0.12	0.985 ± 0.027	0.906 ± 0.035	0.935 ± 0.082	0.958 ± 0.13	0.999 (active)
CSc1nc2cccc(F)c2c(=O)n1C1CC1	1.06 ± 0.078	1.02 ± 0.093	1.18 ± 0.076	1.09 ± 0.051	1.31 ± 0.25	1.52 ± 0.38	0.67 (inactive)
Cc1cccc(C(=O)NC(Nc2ccccc2C(F)(F)F)C(Cl)(Cl)Cl)c1 (configuration not stated)	0.896 ± 0.079	1.05 ± 0.077	1.22 ± 0.23	0.948 ± 0.05	1.22 ± 0.2	1.26 ± 0.4	1.01 (active)
CCOc1ccc(CN(CCc2ccc3c(c2)OCO3)Cc2ccc3ccccc3c2)cc1	0.733 ± 0.083	0.954 ± 0.063	0.781 ± 0.053	0.197 ± 0.0058	1.54 ± 0.2	1.2 ± 0.16	0.989 (active)
CC1(C)CC(=O)c2sc(NC(=O)c3ccccc3)nc2C1	1.05 ± 0.078	1.08 ± 0.12	1 ± 0.036	0.807 ± 0.048	1 ± 0.13	1.02 ± 0.12	1 (active)
COC(=O)c1cc(OC)c(=O)c2c(OC)c(OC)ccc2c1	1.08 ± 0.33	0.981 ± 0.059	0.931 ± 0.1	0.743 ± 0.03	1.02 ± 0.22	0.884 ± 0.088	0.984 (active)
CCOP(C)(=O)C(c1ccccc1)N(C)S(C)(=O)=O (configuration not stated)	1.01 ± 0.089	1.04 ± 0.058	1.03 ± 0.062	1.03 ± 0.046	1.66 ± 0.19	1.22 ± 0.17	1.01 (active)
COc1ccc(C(C)NC(=O)CCc2nnc3ccc(-c4ccc(C)c(C)c4)nn23)cc1OC (configuration not stated)	1.3 ± 0.23	1.06 ± 0.083	1.4 ± 0.38	0.301 ± 0.14	0.963 ± 0.088	0.623 ± 0.089	1.01 (active)
CC12CC3CC(C1)CC(CC(=O)O)(C3)C2	1.02 ± 0.18	1.04 ± 0.12	0.994 ± 0.17	0.907 ± 0.029	1.09 ± 0.11	1.3 ± 0.3	0.526 (inactive)
CC(C)c1ccc(OCC(=O)NCc2nnc3n2CCC(C(F)(F)F)C3)cc1 (configuration not stated)	1.24 ± 0.094	1.05 ± 0.08	0.988 ± 0.06	0.99 ± 0.074	1.1 ± 0.075	1.05 ± 0.13	0.996 (active)
NC(=O)c1ccc(I)c([N+](=O)[O-])c1	0.743 ± 0.25	0.842 ± 0.23	0.828 ± 0.046	0.678 ± 0.024	0.905 ± 0.32	1 ± 0.13	0.981 (active)
Cl.NC1=NCC2c3ccccc3Cc3ccccc3N12 (configuration not stated)	1.03 ± 0.077	1.09 ± 0.056	1.06 ± 0.077	0.898 ± 0.068	0.982 ± 0.051	0.822 ± 0.11	1 (active)
COc1ccc(C(C)NC(=O)c2[nH]nnc2-c2ccc(F)cc2)cc1 (configuration not stated)	1.17 ± 0.066	0.983 ± 0.14	1.01 ± 0.054	0.669 ± 0.026	1.01 ± 0.094	0.958 ± 0.15	0.997 (active)
Cc1ccc(C(CNC(=O)Cc2cccc3ccccc23)N(C)C)cc1 (configuration not stated)	0.647 ± 0.033	1.13 ± 0.094	1.06 ± 0.048	0.899 ± 0.045	1.03 ± 0.12	1.23 ± 0.27	0.738 (active)
COc1cc2c(cc1OC)C(=O)C(CC1CCN(Cc3ccccc3)CC1)C2.Cl (configuration not stated)	0.127 ± 0.011	0.947 ± 0.072	1.46 ± 0.14	0.791 ± 0.067	1.15 ± 0.25	1.29 ± 0.22	0.959 (active)
